Data as given in PubChem BioAssay AID1628 (Sanford-Burnham Center for Chemical Genomics, 2009).
About 930 (0.49%) of roughly 190,000 compounds were called active.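 How the source made its calls: active means z-score of insulin promoter reporter brightness in nuclei below -3 at 5 µM, with at least 500 cells counted; inconclusive means wells with under 500 cells, flagged as toxic or sparse; inactive means the rest.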 Some of the results follow. Measured potencies and affinities stand elsewhere.

Experiment: insulin promoter down-regulators in MIN6 cells, imaging, high-content screening, mouse beta cells (AID 1628)
Details: MIN6 insulin promoter GFP reporter, at 5 µM, stronger effect = lower value

| Structure (SMILES) | z-score |
| --- | --- |
| COc1ccc(C2C3=C(CCCC3=O)Nc3ccc4ncccc4c32)cc1OC (stereo not given) | 2.27 (inactive) |
| Clc1ccc2[nH]c3c(NCC4CCCO4)ncnc3c2c1 (stereo not given) | -4.6 (active) |
| CSc1nc2ccc(S(N)(=O)=O)cc2s1 | -4.36 (active) |
| Cc1ccc(-c2nc(C#N)c(NCCN3CCCCC3)o2)cc1 | -3.25 (active) |
| O=C(CSc1nnc(SCc2ccc(Cl)cc2)s1)N1CCOCC1 | -0.99 (inactive) |
| COC(=O)c1ccc(NC(=O)Nc2ccc(F)cc2)cc1 | -3.46 (active) |
| CCc1c(C)nc2ncnn2c1N1CCC(C(=O)N2CCN(c3ccc(F)cc3)CC2)CC1 | -3.04 (active) |
| O=C(NC1=NCCS1)C1Cc2ccccc2CN1C(=O)c1ccccc1 (stereo not given) | 3.06 (inactive) |
| CCOc1ccc(OCC)c(-c2c(=O)n(OCc3ccc(Cl)cc3)c3ccccc3[n+]2[O-])c1 | 3.34 (inactive) |
| O=C(CN1CCN(C(=O)c2ccco2)CC1)Nc1ccccc1-c1ccccc1 | -4.53 (active) |
| CCOc1cc(C)c(S(=O)(=O)Nc2ccc3cn[nH]c3c2)cc1C | 4.24 (inactive) |
| CCC(C)N1C(=O)/C(=C/c2c(NCCCOC(C)C)nc3c(C)cccn3c2=O)SC1=S (stereo not given) | 13.1 (inactive) |
| CC(=O)C1=C(C)Nc2ncnn2C1c1ccc(Cl)cc1Cl (stereo not given) | 3.45 (inactive) |
| CCCOc1ccc2ccccc2c1/C=N/n1c(C)nnc1-n1nc(C)cc1C | -4.98 (active) |
| CC(OC(=O)c1ccc(S(=O)(=O)NCc2ccco2)cc1)C(=O)Nc1ncc(Cl)cc1Cl (stereo not given) | -5.26 (active) |
| Cc1ccc(S(=O)(=O)N(C)c2ccc(C(=O)N3CCCCC3)cc2)cc1 | -5.08 (active) |
| CCOC(=O)C1C(=O)CC(C)(O)C(C(=O)OCC)C1c1ccccc1 (stereo not given) | 0.91 (inactive) |
| CCOc1ccc(NC2=NCC(=O)N2Cc2cccs2)cc1 | 4.8 (inactive) |
| Cc1ccc(S(=O)(=O)CCSc2nc(C)cc(C(F)(F)F)c2C#N)cc1 | 10.9 (inactive) |
| Nc1c(Cl)ncnc1N1CCCC1 | -3.27 (active) |
| CN(C)c1ccc(/C=C(\C#N)C(=O)Nc2nc3c(s2)CCN(Cc2ccccc2)C3)cc1 | 15.1 (inactive) |
| Cc1ccc(-n2c(C)nc3oc4ccccc4c(=O)c3c2=O)cc1 | 3.88 (inactive) |
| CCOc1ccc2nc(NCCCNS(=O)(=O)c3ccc(C)cc3)c(C#N)cc2c1 | 1.84 (inactive) |
| COC(=O)c1cc2c(-c3ccccc3)cc3ccccn3c-2c1C(=O)OC | 3.3 (inactive) |

| Structure (SMILES) | z-score |
| --- | --- |
| CCOC(=O)c1ccc(NC(=O)C2(c3ccc(OC)cc3)CCCC2)cc1 | -5.09 (active) |
| COc1ccc(-c2cc(C(F)F)n3ncc(C(=O)NCC4CCCO4)c3n2)cc1 (stereo not given) | -5.37 (active) |
| CCN1CCC2(CC1)N=C(c1ccc(F)cc1)C(=S)N2 | 4.47 (inactive) |
| Cc1[nH]c2ccccc2c1/C=N/Nc1ccc([N+](=O)[O-])cc1S(=O)(=O)Nc1ccc(Cl)cc1 | 9.19 (inactive) |
| Cc1nn(Cc2ccccc2Cl)c2sc(C(=O)NCCCn3ccnc3)cc12 | -4.53 (active) |
| Cc1cccc(C2C3=C(Nc4[nH]n(-c5ccccc5)c(=O)c42)c2ccccc2C3=O)c1 (stereo not given) | -4.1 (active) |
| O=C(O)CCCC(=O)Nc1c(F)c(F)c(F)c(F)c1F | 0.09 (inactive) |
| CCCN1C(=O)c2cccc3c(N4CCCCC4)ccc(c23)C1=O | 3.75 (inactive) |
| CCOC(=O)C(C)c1nn(C)c(=O)c2ccccc12 (stereo not given) | -3.52 (active) |
| N=c1c2c(n(Cc3ccc(F)cc3)c3c1CCC3)CCC2 | -5.9 (active) |
| N/C(=N\OC(=O)C1CCCCC1)c1cccc([N+](=O)[O-])c1 | 3.01 (inactive) |
| CC(=O)Nc1ccc(N2C(=O)C3C4CC(=O)C(c5ccccc54)C3C2=O)cc1 (stereo not given) | -5.05 (active) |
| CCOc1ccc(C2C(C(=O)O)c3ccccc3C(=O)N2CCN2CCOCC2)cc1 (stereo not given) | 4.94 (inactive) |
| O=C(O)c1cc([N+](=O)[O-])c(NCCC2=CCCCC2)c([N+](=O)[O-])c1 | 0.74 (inactive) |
| COc1ccc(C2=NC(=O)/C(=C\c3cc(OC)c(OC)c(OC)c3)O2)cc1 | 3.04 (inactive) |
| OCCC1CN(Cc2cccn2-c2ncccn2)CCN1CCc1ccccc1 (stereo not given) | -3.43 (active) |
| COc1cc2c(cc1OC)C1=CC(=O)C(=O)N1C(C)(C)C2 | 6.34 (inactive) |
| COc1ccc(-n2c(C)cc(C(=O)CSc3nn4c(=O)c(C(C)(C)C)nnc4s3)c2C)cc1 | -4.21 (active) |
| Clc1ccc2oc(-c3cccnc3NCc3ccccc3)nc2c1 | -3.89 (active) |
| O=S(=O)(Nc1cc2nc3ccccc3nc2n1Cc1ccccc1)c1ccc(Cl)cc1 | 15.3 (inactive) |
| CCOc1cc2[nH]c(=O)n(CCC(=O)NCCc3ccc(OC)c(OC)c3)c(=O)c2cc1OCC | 1.44 (inactive) |
| CCCN1C=CC(=CC=C(C#N)C#N)C=C1 | 4.99 (inactive) |
| O=C(Nc1nnc(-c2ccc(Cl)s2)o1)C1CC1 | 2.8 (inactive) |
| CC(=O)C1=C(C)NC(SCC(=O)c2ccc(Cl)c(Cl)c2)=C(C#N)C1c1ccco1 (stereo not given) | 3.16 (inactive) |

| Structure (SMILES) | z-score |
| --- | --- |
| COC(=O)c1cc2c(-c3ccccc3)c(C)c3ccccn3c-2c1C(=O)OC | 4.22 (inactive) |
| CCc1c(C(=O)Nc2ccncc2)csc1C | -4.62 (active) |
| CCN1C(=O)/C(=C/C=C2\N(CC)c3cc(S(=O)(=O)N(C)C)ccc3N2c2ccccc2)SC1=S | 13.2 (inactive) |
| CCc1nc(C)cn1S(=O)(=O)c1cc(OC)c(C)cc1C | -4.29 (active) |
| CCCCCCc1cc2cc(-c3nnc(-c4ccccc4OC)o3)c(=O)oc2cc1O | 8.91 (inactive) |
| O=C(O)C1CC=CCC1C(=O)Nc1ccc(N2CCN(Cc3ccccc3)CC2)cc1 (stereo not given) | -4.25 (active) |
| CCn1ncc(Br)c1C(=O)Nc1sc2c(c1C(N)=O)CCC2 | 3.46 (inactive) |
| O=[N+]([O-])c1ccc(N/N=C/c2cn(Cc3ccc(F)cc3)c3ccccc23)nc1 | 4.69 (inactive) |
| Cc1ccc(C)c(NC(=O)C(C)CC2COCCO2)c1 (stereo not given) | 3.45 (inactive) |
| COc1ccc(Cn2c(=O)sc3ccccc32)cc1OC | -3.63 (active) |
| O=c1oc2c(CN3CCCCC3)c(O)ccc2cc1-c1nc2ccccc2[nH]1 | 3.57 (inactive) |
| O=C(NC1(C(F)(F)F)NC(=O)N(c2ccc(F)c(Cl)c2)C1=O)c1ccncc1 (stereo not given) | 4.5 (inactive) |
| Brc1ccc2oc3c(N4CCOCC4)ncnc3c2c1 | -0.34 (inactive) |
| CC1(C)Cc2c(c(-c3ccccc3)[nH]c(=O)c2C#N)CO1 | 3.41 (inactive) |
| COc1ccc2nc3ccccc3nc2c1 | -1.09 (inactive) |
| O=c1cc2oc3cc(O)c(O)cc3c(-c3ccccc3O)c-2cc1O | 15.3 (inactive) |
| CC(C)CN1C(=O)/C(=C/c2c(N3CCc4ccccc4C3)nc3ccccn3c2=O)SC1=S | 16.9 (inactive) |
| COC(=O)[C@H]1[C@H](C(=O)OC)[C@@H](C(=O)OC)N(c2ccc(OC)cc2)[C@@H]1C(=O)OC | -4.45 (active) |
| Cc1nc2ccc(S(=O)(=O)NC(C(=O)N3CCC(C)CC3)C(C)C)cc2s1 (stereo not given) | -4.34 (active) |
| COc1ccccc1CNC(=O)COC(=O)c1ccc(S(=O)(=O)N2CCCC2)cc1 | -5.2 (active) |
| O=[N+]([O-])c1ccc(N(c2ccccc2)c2ccccc2)cc1 | 3.11 (inactive) |
| C#CC(C)(C)NC(=O)CSc1nc2c(c(=O)n(C)c(=O)n2C)n1CCCC | -7.25 (active) |
| CCc1cc2c(CN3CCN(CCO)CC3)cc(=O)oc2cc1O | 3.59 (inactive) |
| N#C/C(=C/c1ccc(-c2ccccc2)o1)c1nc(-c2cccs2)cs1 | 14.7 (inactive) |

| Structure (SMILES) | z-score |
| --- | --- |
| CC1CC(=O)C2=C(C1)OC(N)=C(C#N)C2c1coc2ccccc2c1=O (stereo not given) | 3.02 (inactive) |
| O=C(Cn1ncn2c(cc3ccccc32)c1=O)NCc1ccco1 | 3.78 (inactive) |
| O=C(O)c1ccccc1NN=C1CCCCC1 | -4.39 (active) |
| COc1ccc(-c2nnc(SCC(=O)N(Cc3ccccc3)C(C)(C)C)o2)cc1OC | -5.96 (active) |
| OC1(c2cccc(C(F)(F)F)c2)CCN(c2ncnc3c2[nH]c2ccc(F)cc23)CC1 | -4.94 (active) |
| Cc1ccc(S(=O)(=O)NCc2ccncc2)c(C)c1C | -6.46 (active) |
| CCN(C(=O)CSc1nc2cc(C(=O)OC)ccc2c(=O)n1Cc1ccco1)c1cccc(C)c1 | 4.54 (inactive) |
| Cc1cc(C)c(S(=O)(=O)c2ccccc2C)c(SCC(C)C)n1 | -3.18 (active) |
| c1ccc(CCn2nnnc2C(c2cccs2)N2CCN(Cc3ccc4c(c3)OCO4)CC2)cc1 (stereo not given) | -4.21 (active) |
| Cc1ccc2c(c1)cc(CN(Cc1ccc3c(c1)OCO3)S(=O)(=O)c1ccccc1)c1nnnn12 | -3.75 (active) |
| CCN(c1ccccc1)S(=O)(=O)c1ccc(C(=O)Nc2nnc(C3CC3)o2)cc1 | -3.06 (active) |
| CN(C)c1ccc(/C=C2\SC(=S)N(Nc3ncc(C(F)(F)F)cc3Cl)C2=O)cc1 | 4.86 (inactive) |
| O=c1c2cccc3c(N4CCOCC4)ccc(c32)c2nc3ccccc3n12 | 9.75 (inactive) |
| COCc1cc(C)nc(Nc2ccccc2C)c1C#N | 3.32 (inactive) |
| COc1ccc(N(C(=O)Cc2cccs2)C2C=CS(=O)(=O)C2)cc1 (stereo not given) | 3.14 (inactive) |
| CCNc1nc(N2CCCC2)nc(N2CCCC2)n1 | -3.04 (active) |
| C(=C/c1nccc2c1[nH]c1ccccc12)/c1ccc2c(c1)OCO2 | 10.6 (inactive) |
| CCC(=O)OCC(=O)c1c(N)n(Cc2ccccc2)c(=O)n(C)c1=O | 3.29 (inactive) |
| Cc1nc2ncnn2c(N2CCCC(C(=O)Nc3ccc4c(c3)CCC4)C2)c1C (stereo not given) | -5.29 (active) |
| Cc1sc2ncnc(NCCCn3ccnc3)c2c1C | -3.16 (active) |
| S=C(Nc1ccccc1Cl)N(CCCN1CCOCC1)Cc1ccco1 | -4.9 (active) |
| Cc1c(CNC(=O)c2nn3c(c2Cl)NC(c2ccccc2)CC3C(F)(F)F)cnn1C (stereo not given) | -4.22 (active) |
| CCCCn1c(SCC(=O)O)nc2ccccc21 | 3.5 (inactive) |
